Data: PubChem BioAssay AID431 (Sanford-Burnham Center for Chemical Genomics, 2006)
The campaign covered roughly 63,000 compounds. About 1,100 (1.7%) were called active.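 The calls were made as follows: active = compounds whose percent cytotoxicity in the single-dose primary screen, scaled between solvent and toxic-drug controls, exceeds 50; inactive = the rest.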 The entries come from a sample that favours actives as a whole. Potency and affinity values are given separately.

assay: viability loss of HPDE-C7K cells – cell-based, fluorescence, HTS, primary screen (AID 431); conditions: HPDE-C7K KRASV12 cells, Alamar Blue viability, 48 h; at 10 µM; hits give high values;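 also: 0% = DMSO solvent wells and 100% = doxorubicin-treated wells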

SMILES	cytotoxicity
O=C(Nc1cc(C(F)(F)F)ccc1N1CCOCC1)c1c(F)c(F)c(F)c(F)c1F	69.9% (active)
CCc1nc(N2CCOCC2)c(C#N)c2c1CCCC2	-2.9% (inactive)
COc1ccc(Oc2c(C)oc3cc(OC(=O)N4CCOCC4)ccc3c2=O)cc1	-5% (inactive)
Cc1cccc(OCC(=O)Nc2cc(C)ccc2O)c1	-1.5% (inactive)
Clc1ccc(-c2nnc(-c3ccc(Br)o3)o2)c(Cl)c1	19.1% (inactive)
COc1ccc(-c2cc(-c3cc(F)ccc3O)[nH]n2)cc1OC	8.8% (inactive)
CC(=O)c1ccc(NC(=O)c2noc3c2CCCCC3)cc1	16.4% (inactive)
Cn1c(NCCCN2CCOCC2)nc2c1c(=O)n(Cc1ccc(Cl)cc1)c(=O)n2C	28.8% (inactive)
Cn1cc(C(=O)N2CCN(C(=O)c3ccco3)CC2)c2c3ccccc3n(C)c2c1=O	-0.8% (inactive)
CC(C)(C)c1ccc(OCC(=O)NCc2ccco2)c(Br)c1	84.5% (active)
Cc1noc(C)c1CSc1nc2ccccc2nc1NS(=O)(=O)c1ccc(Cl)cc1	64.6% (active)
CCOC(=O)N1CCC(N2CCN(S(=O)(=O)CC)CC2)CC1	3.6% (inactive)
CCOc1ccc(-c2nnn(CC(=O)Nc3cc(OC)cc(OC)c3)n2)cc1OCC	-1.3% (inactive)
OC1C[N+]2(CCCCC2)C1	-0.4% (inactive)
CCOCCCNS(=O)(=O)c1ccc2c(c1)OCCO2	11.2% (inactive)
Cc1ccc(-c2csc3nc(C)n(-n4c(C)ccc4C)c(=O)c23)o1	10.3% (inactive)
COc1ccc(-n2nnc3c(=O)n(CC(=O)NCC4CCCO4)cnc32)cc1 (configuration not stated)	-5% (inactive)
COc1ccc(NCc2ccc(OC)c(OC)c2)cc1	-7.9% (inactive)
O=C(c1ccc(Cn2cc(Cl)cn2)o1)N1CCN(Cc2ccc3c(c2)OCO3)CC1	12% (inactive)
O=C(/C=C/N1CCOCC1)c1coc2ccccc12	-4.5% (inactive)
O=S(=O)(c1ccc(N2CCOCC2)cc1)N1CCOCC1	-6.3% (inactive)
C=CCOC(=O)c1[nH]c2c(c1C)C(=O)CC(c1ccco1)C2 (configuration not stated)	67.6% (active)
O=C(Nc1ccc(Nc2ccccc2)cc1)c1ccc(Br)o1	93% (active)
COc1ccc(C2C3=C(Nc4ncnn42)c2ccccc2CCC3)cc1 (configuration not stated)	-11.9% (inactive)
O=C(CCOc1ccccc1)OCC(=O)c1cc2ccccc2o1	-20.1% (inactive)

SMILES	cytotoxicity
COc1ccc(C2C(C(C)=O)=C(O)C(=O)N2C)c(OC)c1 (configuration not stated)	18.5% (inactive)
CCOC(=O)c1ccc(NC(=O)CCc2nc(-c3cccc(C)c3)no2)cc1	1% (inactive)
C=CCN(CC=C)S(=O)(=O)c1ccc2nc(NC(=O)C(C)C)sc2c1	69.9% (active)
COc1ccc(CC(C)N2CCN(c3ccccc3OC)CC2)cc1OC (configuration not stated)	8.7% (inactive)
O=C1CC(c2ccco2)CC2=C1C1c3ccccc3C(=O)N1c1ccccc1N2 (configuration not stated)	51.6% (active)
O=C(Nc1ccc(-c2nc3ccccc3o2)cc1)c1ccc2c(c1)OCO2	2% (inactive)
O=C(Cc1ccc(Cl)c(Cl)c1)OCC(=O)c1ccc[nH]1	-10.8% (inactive)
Cc1cc(C)nc(SCc2nnc(SCC(=O)N3CCCc4ccccc43)n2C)n1	9.2% (inactive)
O=C(COC(=O)c1ccc(Br)c(S(=O)(=O)N2CCOCC2)c1)NCC1CCCO1 (configuration not stated)	-3.7% (inactive)
Cc1cccc(C)c1N(CC(=O)Nc1cccc(N(C)S(C)(=O)=O)c1)S(C)(=O)=O	-7.3% (inactive)
O=c1oc2ccc3ccccc3c2cc1-c1nnc(-c2ccccc2)o1	-4.9% (inactive)
CCN(CC(=O)NCc1cccs1)S(=O)(=O)c1cccc(C(C)=O)c1	-12.5% (inactive)
N#Cc1ccc(NC(=O)Nc2ccc(Cl)cc2)cc1	67.5% (active)
O=C(Nc1nnc(-c2cccs2)o1)c1cccc(C(F)(F)F)c1	77.3% (active)
O=C(CSc1nc2cc(Cl)ccc2s1)N1CCN(C(=O)c2ccco2)CC1	5.8% (inactive)
Cc1ccc(S(=O)(=O)N(CC(=O)NCc2ccncc2)C2CCCCC2)cc1	1.7% (inactive)
CN(C)c1oc(-c2ccc(OCc3ccc(Cl)cc3)cc2)nc1C#N	51.7% (active)
c1ccc2c(c1)oc1c(NCCN3CCOCC3)ncnc12	-2.7% (inactive)
Cc1ccc(CN(Cc2cccnc2)C(=O)CN2C(=O)COc3ccccc32)o1	-12.5% (inactive)
COc1ccc(-c2cn3cccnc3n2)cc1NC(=O)c1ccc(Br)o1	8.3% (inactive)
COC(=O)COc1ccc(S(=O)(=O)NCCC2=CCCCC2)cc1C	-19.8% (inactive)
Cn1nnc2cc(C(=O)NC(C)(C)C)ccc21	3.4% (inactive)
COc1cc(C(=O)N2CCN(c3cc(Cl)ccc3Cl)CC2)cc(OC)c1OC	65.3% (active)
CCOC(=O)N1CCN(C(=O)C2CC(=O)N(c3ccc(OC)cc3)C2c2ccc(OC)cc2)CC1 (configuration not stated)	-8.1% (inactive)
O=C(CSc1nnc(COc2ccccc2)o1)NCCc1ccccc1	-27.9% (inactive)

SMILES	cytotoxicity
O=C(O)c1cccc(Nc2nc(N3CCOCC3)nc(N3CCOCC3)n2)c1	1.7% (inactive)
CCOc1ccc2nc(C(C)O)[nH]c2c1 (configuration not stated)	5.3% (inactive)
O=C(O)CCC(=O)c1ccc2c(c1)OCCO2	1.9% (inactive)
c1ccc(N2CCN(c3nnc(Cc4cccnc4)c4ccccc34)CC2)nc1	8.4% (inactive)
CCOC(=O)c1cnc(=O)[nH]c1C	1.1% (inactive)
Oc1ccc2c(c1)oc1cc(O)ccc12	57% (active)
Cc1cc2cc(CN(Cc3ccc4c(c3)OCO4)C(=O)c3ccco3)c(=O)[nH]c2cc1C	22.5% (inactive)
Cc1cc(C(=O)CN2C(=O)NC(C)(c3cccc(Br)c3)C2=O)c(C)n1Cc1ccco1 (configuration not stated)	17% (inactive)
COc1ccc(C(=O)c2coc3ccc(O)c(CN4CCCCC4)c23)cc1	16.8% (inactive)
CCc1nnc(NC=C2C(=O)OC(C)(C)OC2=O)s1	-7.7% (inactive)
Nc1nc(-c2ccccc2Br)cs1	15.5% (inactive)
O=C(c1ccc(COc2ccc(Cl)cc2)o1)N1CCN(Cc2ccc3c(c2)OCO3)CC1	94.8% (active)
Cc1c(NC(=O)Nc2ccc(Cl)cc2)c(=O)n(-c2ccccc2)n1C	-17% (inactive)
CCOc1ccccc1C1CC(=O)Nc2cc3c(cc21)OCCO3 (configuration not stated)	48.6% (inactive)
O=C(NCC(F)(F)F)Nc1nnc(C(F)(F)F)s1	12.5% (inactive)
O=C(O)c1ccccc1C(=O)c1cccs1	-9.3% (inactive)
Clc1ccc(-n2nnnc2Sc2ncnc3sccc23)cc1	-6.3% (inactive)
Cc1nc2ccccn2c(=O)c1CCN1CCC(C(=O)c2ccc(F)cc2)CC1	10.8% (inactive)
CCNc1nc(SCC(=O)OC)nc(N2CCOCC2)n1	-13.2% (inactive)
Cc1cc(C(=O)NCCCN2CCN(C3CCCCC3)CC2)n(-c2ccccc2)n1	-1% (inactive)
Cc1csc(NC(=O)CSc2nc(C)cs2)n1	6.5% (inactive)
O=C(c1cnccn1)N1CCc2ccccc21	-21% (inactive)
CC(=O)O[C@]1(C(C)=O)CC[C@H]2[C@@H]3C=C(Cl)C4=CC(=O)CC[C@]4(C)[C@H]3CC[C@@]21C	76.4% (active)
CCOc1ccc2[nH]c(=O)c(CN(Cc3cccs3)C(CC)c3nnnn3C(C)(C)CC)cc2c1 (configuration not stated)	30.4% (inactive)
Cc1ccc(N2CCN(CC(O)COC3CCCCC3)CC2)cc1 (configuration not stated)	42.6% (inactive)

SMILES	cytotoxicity
O=C(Nc1nnc(C2CC2)o1)c1ccc(S(=O)(=O)N2CCCc3ccccc32)cc1	60.6% (active)
CCOC(=O)Cc1cc(=O)[nH]c(Nc2nc3ccccc3o2)n1	-12.3% (inactive)
O=C(O)c1cc(-c2ccccc2)nc2ccccc12	2% (inactive)
Cc1ccc(N2CC(C(=O)N3CCN(c4ccccc4)CC3)CC2=O)cc1 (configuration not stated)	30.6% (inactive)
CCN(CC)C(=O)Oc1ccc2c(=O)c(-c3ccc(OC)cc3)coc2c1	-3.7% (inactive)
O=c1cc(-c2ccccc2)[nH]c2nc3ccccc3n12	31.4% (inactive)
Cc1nnc(SCC(=O)Nc2nsc(-c3ccccc3)n2)s1	11.4% (inactive)
Cc1cccc(OCCCc2c(C)n[nH]c2C)c1	12.8% (inactive)
C=CCNc1nc(-c2cccc(OC)c2O)nc2ccccc12	-8.3% (inactive)
CC[C@]1(O)CC2CN(CCc3c([nH]c4ccccc34)[C@@](C(=O)OC)(c3cc4c(cc3OC)N(C=O)[C@H]3[C@@](O)(C(=O)OC)[C@H](OC(C)=O)[C@]5(CC)C=CCN6CC[C@]43[C@@H]65)C2)C1 (some centres not stated)	72.5% (active)
Cc1cc(C)c(S(=O)(=O)N2CCN(CCO)CC2)c(C)c1	-4.9% (inactive)
Cc1nn2c(N3CCN(C(=O)c4ccco4)CC3)cc(C(C)(C)C)nc2c1-c1ccccc1	70.2% (active)
CSc1nsc(SC)c1NC(=O)OCCc1ccccn1	-3.5% (inactive)
CC(=O)c1ccc(NC(=O)CSc2nnc(Cn3c(=O)sc4ccccc43)n2C)cc1	-1.4% (inactive)
CCc1ccc2c(c1)C(C)=CC(C)(C)N2	-4.3% (inactive)
O=C(NCCN1C(=O)C2C3C=CC(C3)C2C1=O)Nc1ccc(Br)cc1 (configuration not stated)	8.1% (inactive)
CCOC(=O)c1[nH]c2c(c1C)C(=O)CC(c1ccc(OC)c(OC)c1)C2 (configuration not stated)	-13.1% (inactive)
c1ccc(-n2nnnc2Sc2n[nH]c(-c3ccncc3)n2)cc1	-8.6% (inactive)
CCOc1ccc(C(=O)Nc2cccc(-c3nc4cccnc4o3)c2)cc1Cl	56% (active)
Cc1cnc(NC(=O)c2c(O)c3cccc4c3n(c2=O)CCC4)s1	91.8% (active)
CCOC(=O)c1[nH]c(C)c(/C=N/O)c1C	0.1% (inactive)
CC(C)Cc1nc(N2CCN(C(=O)c3ccco3)CC2)c(C#N)c2c1CCC2	63.2% (active)
